HTT cytoprotect: Huntington cell model cytoprotection by ATP luminescence. Potency, µM (top dose mostly 56.4 µM), without a hit: cytoprotection (ATP increase), hits mostly activators. 230,000 compounds, 0.14% hits. AID 1471. PC12 HTT-Q103 induced, cytoprotection, ATP luminescence, 40 h; also: potency is read from the fitted curve at half-maximal effect; % of control where 0% means no effect; nearly all actives have a fitted effect of over 45% in size
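Quantitative HTS on tebufenozide-induced (100 nM) PC12 cells expressing HTTQ103 exon 1–GFP; compounds tested as a concentration series; survival measured via cellular ATP.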
HttQ103 aggreg: mutant huntingtin aggregation inhibition; PC12 HttQ103-GFP aggregates, Acumen cytometry, 40 h; Potency, µM (doses to about 46.1 µM), for the others: at the top dose activity change, negative = inhibition, actives largely listed as inhibitors; 220,000 compounds, 1.1% hits; also: potency is read from the fitted curve at half-maximal effect; % is scaled to controls: 0 for no effect and ±100 for the full control effect; nearly all actives have a fitted effect of over 60% in size
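PC12/HTTQ103-GFP, ecdysone-inducible; teb 100 nM; cpd qHTS titration; GFP aggregates read on laser cytometer, Ex 488/Em 500-530 nm.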
PNC assembly inh: blocks assembly of the perinucleolar compartment; activity change (PNC), negative = inhibition, % at 10 µM; 140,000 compounds, 3.1% hits; AID 2417; PC3M PTB-GFP, PNC prevalence imaging, 16 h; stronger effect = lower value;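 active = readout at or below -70, meaning at least 70% loss of cells showing the perinucleolar compartment, a nuclear body marking cancer cells; inconclusive = readout between -30 and a set limit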;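 also: plate controls were DMSO wells for no effect and camptothecin positive control wells for full effect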
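Compounds are pinned in duplicate onto adhered PC3M cells stably expressing GFP-tagged PTB and incubated 16 h at 37 C. Cells are then fixed, nuclei stained with Hoechst, and PNC-positive cells counted.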
CBFb-RUNX1 inh: blocks binding between human CBF-beta and RUNX1 | Q01196+Q13951 | AlphaScreen CBFb-His/RUNX1-biotin binding, biochemical | Potency, µM (doses to about 59.8 µM), inactives show top-dose activity, negative = inhibition, most hits filed as inhibitors | 230,000 tested, under 10 active; also: % of control where 0% means no effect
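His-tagged CBF-beta and biotinylated RUNX1 (30 nM each) were premixed 20 min at room temperature, exposed to compound for 15 min, then given nickel-chelate and streptavidin AlphaScreen beads (50 ng each). After 90 min, AlphaScreen signal was read.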
ALDH1A1 block: inhibitors of human aldehyde dehydrogenase 1A1 | P00352 | Purified ALDH1A1, NADH fluorescence, propionaldehyde substrate | Potency, µM (titrated, usually from 75.3 µM), for inactives: at the highest dose activity, negative = inhibition, actives largely listed as inhibitors | 220,000 compounds, 7.3% hits; active = well fitted inhibition curve with a large enough effect, not every such curve was filed as active; inconclusive = small, poorly fitted or top-dose-only effect, or another doubt; inactive = no such curve, though single readings can be large or run the other way;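 also: potency is read from the fitted curve at half-maximal effect; plate controls were no enzyme wells and a reference inhibitor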
Target sequence (P00352 whole entry, looked up): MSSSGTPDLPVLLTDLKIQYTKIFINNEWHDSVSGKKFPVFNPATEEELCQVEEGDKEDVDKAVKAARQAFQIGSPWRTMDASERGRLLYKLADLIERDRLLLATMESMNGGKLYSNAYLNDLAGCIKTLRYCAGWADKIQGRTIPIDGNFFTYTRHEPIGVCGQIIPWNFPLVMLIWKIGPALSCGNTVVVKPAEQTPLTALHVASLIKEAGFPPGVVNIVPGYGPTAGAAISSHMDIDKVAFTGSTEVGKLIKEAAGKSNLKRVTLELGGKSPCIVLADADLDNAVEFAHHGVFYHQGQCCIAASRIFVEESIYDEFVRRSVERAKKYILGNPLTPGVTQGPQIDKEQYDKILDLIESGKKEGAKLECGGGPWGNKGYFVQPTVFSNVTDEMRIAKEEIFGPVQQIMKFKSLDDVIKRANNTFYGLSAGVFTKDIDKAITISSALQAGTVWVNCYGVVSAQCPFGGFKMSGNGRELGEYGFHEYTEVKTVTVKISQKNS
HPGD block: blocks human HPGD enzyme activity; P15428; purified HPGD, NADH fluorescence kinetic, PGE2 substrate; Potency, µM, for inactives: at the top dose activity change, negative = inhibition, hits mostly inhibitors; 150,000 compounds, 4.3% hits; active = well fitted inhibition curve with a large enough effect, not every such curve was filed as active; inconclusive = small, poorly fitted or top-dose-only effect, or another doubt; inactive = no such curve, though single readings can be large or run the other way; also: potency is read from the fitted curve at half-maximal effect; % is scaled to controls: 0 for no effect and ±100 for the full control effect
Target sequence (P15428 whole entry, looked up): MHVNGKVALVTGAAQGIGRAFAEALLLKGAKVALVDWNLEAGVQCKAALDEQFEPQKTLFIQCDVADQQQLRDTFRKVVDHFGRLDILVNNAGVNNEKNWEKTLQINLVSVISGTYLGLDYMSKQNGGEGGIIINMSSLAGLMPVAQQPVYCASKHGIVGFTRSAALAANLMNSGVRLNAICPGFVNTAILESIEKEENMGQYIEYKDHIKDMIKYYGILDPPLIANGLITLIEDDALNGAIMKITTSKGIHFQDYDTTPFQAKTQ
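20 nM HPGD preincubated 15 min at room temperature with compound in 50 mM Tris-HCl pH 8, 0.01% Tween 20. Started with 1 mM NAD+ and 30 uM prostaglandin E2; NADH fluorescence (360/450 nm) read 5 times over 30-s intervals, last minus first.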
An asterisk follows results filed as active; ? = inconclusive; / = not tested or not shown; [ ] = remark or other dose. In the library only some 11% were active in any assay of this set; here they are far more common. Unless noted, calls follow the shape of the dose curve; as a rule, active = well fitted curve in the direction sought with a large enough effect; inconclusive = small, poorly fitted or top-dose-only effect, or another doubt; inactive = no such curve, though single readings can be large; an effect the other way counts as inactive or inconclusive.

SMILES	HTT cytoprotect	HttQ103 aggreg	PNC assembly inh	CBFb-RUNX1 inh	ALDH1A1 block	HPGD block
COC(=O)c1ccccc1NC(=S)N(Cc1ccc2c(c1)OCO2)Cc1cc2ccc(OC)cc2[nH]c1=O	-4%[10 µM]	11%	14	3%	?	-11%
Cc1nc2nc(CCc3ccccc3)nn2c(C)c1Cl	-29%	-2%	-5	1%	-8%	0%
O=C(c1cc(COc2c(F)cccc2F)on1)N1CCC(c2ccccc2F)C1 (configuration not stated)	-6%[10 µM]	-25%[9.22 µM]	/	29%	-7%	/
CCCC(=O)Nc1ccc(C(=O)N2CCCC2)cc1	-21%[0.074 µM]	2%	?	8%	6%	14µM*
O=C(COc1ccc2c(c1)CCC2)NCc1ccccc1	28%[0.074 µM]	12%	1	12%	-1%	-27%
CN(C)c1ccc(C2NCCS2)cc1 (configuration not stated)	6%	9%	?	-2%	1µM*	-18%
COC(=O)c1ccccc1NC(=O)Cn1c(-c2nonc2N)nc2ccccc21	-62%[10 µM]	31%	-98*	8%	-1%	1%
CCn1c(SCC(=O)c2ccc(C)cc2)nnc1-c1ccoc1C	14%[10 µM]	?	1	?	?	32µM*
O=C(Cn1c(=O)oc2cc(S(=O)(=O)N3CCCC3)ccc21)N1CCc2ccccc2C1	-14%	5%	5	-1%	11µM*	-9%
COc1ccccc1CNC(=O)C(NC(=O)c1ccccc1C)C(C)C (configuration not stated)	/	11%	/	-5%	7%	/
CCOc1cc(/C=N/NC(=O)CN2CCOCC2)ccc1OCc1ccccc1	-18%[10 µM]	0%	0	6%	-4%	-18%
C/C(CCN1CCCc2nc(C)c(C)cc21)=N\O[C@@H](C)CN1CCCc2nc(C)c(C)cc21	16%[10 µM]	/	/	-5%[13.1 µM]	-2%[13.5 µM]	/
O=C(CSc1ccc(-c2ccco2)nn1)NCc1ccccc1	13%[10 µM]	?	-24	-5%	?	?
O=C(O)CSc1c(-c2ccccc2)[nH]c2ccccc12	-4%[10 µM]	7%	-85*	-4%	?	-16%
O=C(CSc1nc(-c2ccco2)cc(C(F)(F)F)n1)Nc1ccccc1C(F)(F)F	3.2µM*	?	101	-1%	-5%	-18%
O=C(NCCCN1CCN(CCCNC(=O)c2ccc3c(c2)OCO3)CC1)c1ccc2c(c1)OCO2	-12%[0.074 µM]	11%	-3	5%	?	-18%
COC(=O)c1sccc1NC(=O)Cc1ccc(OC)cc1	/	40µM*	?	5%	-6%	-7%
CCn1c(SCC(=O)NNC(=O)c2ccc(OC)cc2)nnc1-c1cccnc1	18%[10 µM]	-8%[9.22 µM]	/	2%	-3%	/
CC(C)CN1CCC2(CC1)CCN(S(=O)(=O)c1ccccc1)CC2	17%	/	/	/	10%	-2%
COc1ccc(CNC(=O)Cn2cc([N+](=O)[O-])nc2C)cc1	-20%	7%	-86*	-1%	14%	-5%
COc1ccc(C(=O)NNC(=O)c2ccccc2[N+](=O)[O-])cc1[N+](=O)[O-]	/	/	/	5%	13µM*	/
O=C1S/C(=C\C=C\c2ccco2)C(=O)N1c1ccc(O)cc1	7%[10 µM]	20%	-29	-7%	18µM*	-13%
Cc1ccc(CNC(=S)Nc2ccc(C)c([N+](=O)[O-])c2)cc1	-5%[10 µM]	20%	-10	-3%	4%	/
O=c1[nH]c(/C=C/c2cccc3ccccc23)nc2ccccc12	-8%[10 µM]	-6%[9.22 µM]	/	1%	-7%	/
O=C(Nc1ccccc1N1CCCC1)c1cc2ccccc2o1	-2%[10 µM]	?	-26	1%	28µM*	-23%
SMILES	HTT cytoprotect	HttQ103 aggreg	PNC assembly inh	CBFb-RUNX1 inh	ALDH1A1 block	HPGD block
Cc1ccc(CN2CCN(Cc3ccc(C)o3)[C@@H](C)C2)o1	1%[10 µM]	/	/	/	5%[13.5 µM]	-6%
Cc1ccc(Nc2nnns2)cc1C	-32%	5%	-82*	1%	4µM*	22µM*
O=C(CN1CCCc2ccccc21)NC(=O)NCc1ccccc1	12%[10 µM]	3%[9.22 µM]	/	-10%	/	/
C[C@H](CC(=O)O)C(C(=O)O)C(=O)O	-7%[10 µM]	/	/	/	-3%[13.5 µM]	0%
C=CCn1c(CSCc2ccccc2)nnc1SCC(=O)N1CCN(c2ccccc2)CC1	16%[10 µM]	-13%	2	2%	0.79µM*	/
O=C(CCc1nc2ccccc2c(=O)[nH]1)NCc1ccco1	-3%[10 µM]	-9%	/	3%	3%	/
O=C(NCc1nnc2c3ccccc3c(-c3ccccc3)nn12)c1ccc(Cl)cc1	/	-26%	-111*	0%	7%	-6%
O=C(CSc1ncccc1C(=O)O)NC1CCCCCCC1	12%[10 µM]	12%[9.22 µM]	/	1%	/	/
c1ccc(CNc2ncnc3ccc(-c4cccnc4)cc23)cc1	-171%	/	/	/	?	/
O=C(O/N=C\c1ccc(N2CCCCC2)c([N+](=O)[O-])c1)c1cccc(Cl)c1	0%	3%	17	-3%	?	-17%
CCOC(=O)c1sc2nc(SCC#N)n(CCCN3CCCC3=O)c(=O)c2c1C	6%[10 µM]	3%	?	-5%	0.79µM*	?
NC(=O)C1O[C@@H](O)[C@H](O)[C@@H](O)[C@H]1O (some centres not stated)	/	/	/	2%	/	/
CCCCn1c(O)c(N=NC(=O)c2ccncc2)c2cc(Br)ccc21	-11%[10 µM]	16%	?	3%	7.9µM*	-2%
CC(Sc1ccccn1)C(=O)Nc1ccccc1 (configuration not stated)	-4%	-22%	?	6%	-2%	28µM*
Cc1sc(-n2c(C)cc(/C=N/n3cnnc3)c2C)c(C#N)c1C	-25%	?	8	-11%	4µM*	/
CC[C@H](C)[C@H](NC(=O)[C@H](CC(C)C)NC(=O)[C@@H](N)CO)C(=O)NCC(=O)N[C@@H](CCCN=C(N)N)C(=O)N[C@@H](CC(C)C)C(=O)O	/	/	/	27%	/	/
CCOc1cc(CNCCO)cc(Br)c1OCc1ccccc1Cl	-107%	-23%	?	-3%	-11%	-11%
O=C(N/N=C/c1ccncc1)c1cccc(N/N=C/c2ccncc2)c1	-67%	6%	/	-8%	-7%	/
Nc1c[n+](N2CCOCC2)no1	-23%	/	/	-4%[21.7 µM]	-10%	-20%
CCOc1c(Br)cc(CNc2ccc3c(c2)OCCO3)cc1OC	-91%	-20%	-98*	-29%	2%	?
CC1=C(C(=O)Nc2ccccc2C(F)(F)F)C(c2sccc2C)NC(=S)N1 (configuration not stated)	-71%	?	/	4%	4.5µM*	/
O=S(=O)(Nc1ccc(Cl)cc1Cl)c1cc(Cl)ccc1Cl	/	/	/	/	2%	?

Source: PubChem (National Center for Advancing Translational Sciences (NCATS))
